The entries come from a sample that favours hits as a whole.
RMI-FANCM inh – disruptors of RMI1/RMI2 association with MM2 peptide – biochemical, fluorescence polarization, human, primary screen; RMI core complex (RMI1/RMI2) binding to FANCM MM2 peptide, human; FP signal (polarization) at 33 µM; hit rate 0.58% among 70,000; RMI core complex with F-MM2 peptide; active compounds read low; in the data active = FP signal below about 40
* = called active by the depositor.

Screening Cc1nc(-n2nc(-c3cccs3)cc2NC(=O)c2ccc(F)cc2)[nH]c(=O)c1C returned RMI-FANCM inh 66.
O=C(Nc1nc(-c2ccc(Cl)cc2Cl)cs1)c1cccc([N+](=O)[O-])c1 was read as RMI-FANCM inh 76.
COc1ccc2nc(-c3cccc(NS(=O)(=O)c4ccc(OC)c(F)c4)c3)cn2n1 was read as RMI-FANCM inh 72.
Screening COC(=O)c1sccc1N/N=C(\C#N)C(=O)c1ccc(Cl)cc1 returned RMI-FANCM inh 58.
For CCC(=O)N1CCN(C(=O)C(NC(=O)c2ccc(C)cc2)S(=O)(=O)c2ccc(Cl)cc2)CC1 (centres undefined) the results were RMI-FANCM inh 62.
O=C(Cc1ccccc1)NN1C(=O)/C(=C/c2cccc([N+](=O)[O-])c2)SC1=S was read as RMI-FANCM inh 59.
`COc1cc(OC)cc(C(=O)Nc2cccc(-c3cn4c(C)csc4n3)c2)c1` gave RMI-FANCM inh 87.
For CCOc1ccc(S(=O)(=O)NCCc2ccc(N(C)C)cc2)cc1C the results were RMI-FANCM inh 74.
Cc1ccc(S(=O)(=O)N2CCCC2C(=O)N(Cc2cccnc2)c2nc3ccc(C)cc3s2)cc1 (centres undefined) was read as RMI-FANCM inh 124.
COC(=O)c1ccc(CSc2nnc(NC(=O)NC(C)(C)C)s2)o1 was read as RMI-FANCM inh 53.
`CC(C)c1cc(NS(=O)(=O)c2ccccc2)c(O)c(C(C)C)c1` gave RMI-FANCM inh 60.
`CCOC(=O)CCC(=O)O[C@H]1[C@H](O[C@@H]2[C@@H](C)[C@H](O[C@H]3C[C@@](C)(OC)[C@@H](O)[C@H](C)O3)[C@@H](C)C(=O)O[C@H](CC)[C@@](C)(O)[C@H](O)[C@@H](C)C(=O)[C@H](C)C[C@@]2(C)O)O[C@H](C)C[C@@H]1N(C)C` gave RMI-FANCM inh -23*.
COc1ccc(C(=O)CN2CCN(CCN3C(=O)c4cccc5cccc(c45)C3=O)CC2)cc1 was read as RMI-FANCM inh 25*.
Screening COc1cc(/C=N\n2c(C)nc3c(ncn3-c3ccccc3)c2=O)cc(OC)c1OC returned RMI-FANCM inh 86.
Cc1cc(C)c(NC(=O)C(=O)NCC2CCN(Cc3ccco3)CC2)c(C)c1 was read as RMI-FANCM inh 71.
`Cc1ccc(C)c(S(=O)(=O)N=C2C=C(Cl)C(=O)c3ccccc32)c1` gave RMI-FANCM inh 20*.
`O=C(CSC1CN(C(c2ccccc2)c2ccccc2)C1)N/N=C/c1ccc(Cl)cc1Cl` gave RMI-FANCM inh 59.
For CC(C)C(=O)N1CCc2ccc(NC(=O)c3ccc(Cl)cc3)cc2C1 the results were RMI-FANCM inh 67.
For O=c1cc(CN2CCOCC2)c2cc3c(cc2o1)CCC3 the results were RMI-FANCM inh 57.
For CSc1cccc(NC(=O)Cc2cc(=O)[nH]c(SCc3ccccc3)n2)c1 the results were RMI-FANCM inh 61.
`Cc1ccc2oc(C(=O)NCc3cccs3)cc2n1` gave RMI-FANCM inh 64.
COc1cc(NS(=O)(=O)c2ccc(NC(=O)CSc3nc4sc5c(c4c(=O)n3C)CCCC5)cc2)nc(OC)n1 was read as RMI-FANCM inh 61.
Screening Cc1ccc(-n2c(=O)c3ccccc3c3ccccc3c2=O)cc1F returned RMI-FANCM inh 62.
Screening c1csc(-c2ccnc(SCc3ccc4nonc4c3)n2)c1 returned RMI-FANCM inh 68.
`CCn1c(=NC(=O)c2ccc(N3C(=O)CCC3=O)cc2)sc2cc(F)cc(F)c21` gave RMI-FANCM inh 97.
`COc1ccc(NC(=O)CN2CCC(C(=O)NCc3ccncc3)CC2)c(OC)c1` gave RMI-FANCM inh 58.
For CCSc1ncc(Cl)c(C(N)=O)n1 the results were RMI-FANCM inh 68.
Screening O=C(CSc1nc2sc3c(c2c(=O)n1-c1ccccc1)CCCCC3)Nc1ccccc1 returned RMI-FANCM inh 71.
`CCOc1ccc(CC(=O)Nc2cc(-c3cn4nc(OC)ccc4n3)ccc2OC)cc1` gave RMI-FANCM inh 82.
`Cc1nc(Sc2nc3ccccc3o2)c2c3c(sc2n1)CCCC3` gave RMI-FANCM inh 30*.
`O=C(Cc1csc(Nc2ccccc2)n1)N1CCc2ccccc21` gave RMI-FANCM inh 64.
Screening CC(C)Cc1c[nH]c2c(c1=O)c(=O)n(C)c(=O)n2C returned RMI-FANCM inh 70.
Oc1ccccc1C=Nc1ccccc1SCc1csc(-c2ccc(Cl)cc2)n1 was read as RMI-FANCM inh 50.
O=C(/C=C/c1cccs1)NC(=S)NNC(=O)Cn1nnc(N2CCCC2)n1 was read as RMI-FANCM inh 61.
Screening CCOC(=O)C(=Cc1ccc(-c2ccccc2[N+](=O)[O-])o1)C(=O)OCC returned RMI-FANCM inh 58.
`O=C(CSCCS(=O)(=O)c1ccc(Cl)cc1)Nc1ccccc1Cl` gave RMI-FANCM inh 58.
Screening Cc1nc(-c2cccnc2)sc1-c1ccc(SCc2ccc(C(F)(F)F)cc2)nn1 returned RMI-FANCM inh 82.
Screening Cc1cc(C)c(S(=O)(=O)N2CCCCC2CCNC(=O)C(=O)Nc2ccccc2C)c(C)c1 (centres undefined) returned RMI-FANCM inh 56.
Cc1nc(-c2cccs2)sc1NC(=O)O/N=C(/N)c1ccc(Cl)cc1 was read as RMI-FANCM inh 60.
`NC(=O)Cc1csc(Nc2cccc(C(F)(F)F)c2)n1` gave RMI-FANCM inh 29*.
For COc1ccc(NC(=O)CSc2ccc(F)cc2)c([N+](=O)[O-])c1 the results were RMI-FANCM inh 9*.
`Cc1ccc(S(=O)(=O)NCCn2cncn2)cc1C` gave RMI-FANCM inh 63.
N#C/C(=C\c1ccc(-c2cccc(C(F)(F)F)c2)o1)C(N)=S was read as RMI-FANCM inh 41.
Screening Cc1ccc(N2CCN(S(=O)(=O)c3cc(Cl)ccc3Cl)CC2)c(C)c1 returned RMI-FANCM inh 64.
`COC(=O)c1c(C)[nH]c(C(=O)CN2CCCCCC2)c1C` gave RMI-FANCM inh 6*.
O=C(NC(=S)NCC1CCCO1)C1CCCCC1 (centres undefined) was read as RMI-FANCM inh 61.
Cc1oc(-c2cccc(C(F)(F)F)c2)cc1C(=O)Nc1ccc(S(N)(=O)=O)cc1 was read as RMI-FANCM inh 64.
Screening N[C@H](CO)C(=O)O returned RMI-FANCM inh 49.
Screening Cc1cc(C)cc(NC(=O)CN2CCC(C(=O)NCc3ccccn3)CC2)c1 returned RMI-FANCM inh 55.
Screening Cc1nc(-n2nc(-c3ccco3)cc2NC(=O)CSCc2ccccc2)[nH]c(=O)c1C returned RMI-FANCM inh 35*.
For Cc1onc(-c2ccccc2Cl)c1C(=O)Nc1ccc2c(c1)COCO2 the results were RMI-FANCM inh 1*.
`O=C(COc1ccc(Cl)cc1Cl)NCC(c1ccsc1)N1CCc2ccccc2C1` (centres undefined) gave RMI-FANCM inh 64.
Fc1ccc(N=Cc2ccc3c(c2)OCO3)cc1 was read as RMI-FANCM inh 54.
`Cc1nc(-n2nc(-c3ccco3)cc2NC(=O)COc2ccccc2F)[nH]c(=O)c1C` gave RMI-FANCM inh 41.
`COc1ccc(Cn2cnc3c4ccccc4n(CC(=O)NCc4ccccc4)c3c2=O)cc1` gave RMI-FANCM inh 101.
`COc1cc(-c2ccc(SC)nn2)cc(OC)c1OC` gave RMI-FANCM inh 54.
Screening N#C/C(=N/Nc1ccc(OC(F)(F)F)cc1)C(=O)C1CC1 returned RMI-FANCM inh 53.
`N#Cc1c(-c2ccc3c(c2)OCO3)nc(N2CCCCC2)[nH]c1=O` gave RMI-FANCM inh 23*.

Screening results from PubChem.
